SMILES strings stand for the structures. The whole screen tested about 48,000 compounds, of which about 13,000 (27%) showed an effect of 50% or more. Some of the results follow.

The assay has as its system Wolbachia pipientis. Kind of assay: Anti-Wolbachia Cell-Based Screen. It counts as functional. The arrangement: scale not given: in the data most compounds retested in dose-response had high values. As to conditions: 5 µM.
For `O=S(=O)(CCN1CCOC(Cn2cccn2)C1)c1ccccc1` (stereo unspecified), the “Percent Effect” value came out at -8.739%.
Then `Cc1cccc(CN2CCc3[nH]nc(C(=O)N4CCOCC4)c3C2)n1`, with 9.618%.
On to `CN1CC2(CCN(Cc3ncc[nH]3)CC2)CC1=O`, for which the “Percent Effect” value was -5.481%.
Then `CC[C@H](C)Nc1nccc(-c2cnc3sc(C)c(C)n3c2=O)n1`, with -3.163%; and `OC1(CNC2CCN(c3ccccn3)CC2)CCc2ccccc21` (stereo unspecified), with 6.779%.
As to `NS(=O)(=O)CCNC(=O)C1(c2ccccc2)CC1`, the “Percent Effect” value was -12.67%.
For `CC(c1nc(C2CC2)no1)N(C)Cc1cccc(F)c1` (stereo unspecified), the “Percent Effect” value is listed as 12.3%.
The value for `Cc1cc(C)n(CC2CCCN2C(=O)CCc2cscn2)n1` (stereo unspecified) was -3.871%; that for `CCn1ncnc1C1CC(=O)NCc2nc(N)sc21` (stereo unspecified) was 74.2%.
The value for `COCC(C)N1CCc2onc(-c3ccc(C(F)(F)F)cc3)c2C1` (stereo unspecified) was -24.24%; that for `Cc1noc(C)c1-c1cncc(C2CCCN2Cc2ccncc2)n1` (stereo unspecified) was -4.931%; that for `CN(CCC#N)C(=O)CN1CCC(c2cc3ccccc3[nH]2)CC1` was -2.857%.
The value for `O=C(C1CC1)N1CCN(Cc2ccncc2)c2ncccc2C1.O=C(O)C(F)(F)F.O=C(O)C(F)(F)F` was 97.41%; that for `Cn1cc(CCC(=O)N2C[C@H]3CC[C@@H]2CN(Cc2ccccc2)C3)cn1` was -15.29%.
As for `O=C(NC[C@@H]1CCCO1)c1cccnc1N1CCCC1c1ccccc1` (stereo partly specified), the “Percent Effect” value turned out to be 120.1%.
Then `CCNC(=O)NCc1cnn(-c2ccc(F)cc2F)c1`, with -2.386%.
Then `Cc1cc(C)c(CNC(=O)N2CCNC(=O)C2)c(=O)[nH]1`, with -6.191%; and `Cc1csc(CN2C[C@@H]3CN(S(C)(=O)=O)CCO[C@@H]3C2)n1`, with -30.25%.
As for `O=C(C1CCS(=O)(=O)CC1)N1CCC(c2ccc(F)cc2)C1` (stereo unspecified), the “Percent Effect” value worked out at -11.81%.
Consider `CC(NC(=O)NCc1cc[nH]n1)c1ccc2c(c1)CCC(=O)N2` (stereo unspecified), for which the “Percent Effect” value turned out to be -0.03999%.
Then `CC1CCCCN1S(=O)(=O)NCc1cccnc1OC1CCCC1` (stereo unspecified), with 2.179%; and `Cc1cccc(CN2CCC3(CC2)NC(=O)CC3c2ccccc2)n1.O=C(O)C(F)(F)F` (stereo unspecified), with 109.2%.
Then `CN(C)c1ccc(-c2cc(C(=O)O)cc(S(=O)(=O)NC3CC3)c2)cc1`, with -6.079%; and `COCC(NC(=O)c1ccc[nH]1)c1cccc(C(F)(F)F)c1` (stereo unspecified), with -9.811%; and `Cn1ccc(CN2CCCC23CCN(Cc2nccn2C)CC3)n1.O=C(O)C(F)(F)F.O=C(O)C(F)(F)F`, with 97.85%.
The value for `Cl.Cl.O=C(NCc1cncc2c1CCN(Cc1cccc(F)c1)C2)C1CC1` was 1.539%; that for `Cn1ccc(C(=O)N2CCCC(Cc3cccc4cccnc34)C2)n1` (stereo unspecified) was 100.6%; that for `CCOc1ncccc1C(=O)NC1CCCN(c2ncccn2)C1` (stereo unspecified) was 120.7%.
Take `N#Cc1nccnc1N1CCC(Cc2ccccc2)C1` (stereo unspecified): the “Percent Effect” value is recorded as -1.044%.
Then `CC(C)CN1CCC(C(=O)Nc2cc(C(F)(F)F)c[nH]c2=O)CC1`, with -2.2%; and `COc1ccc(CN[C@H]2CC[C@@]3(CCC(=O)N3)CC2)cc1.O=C(O)C(F)(F)F`, with 13.86%.
Then `Cc1cc(C2CCCN2Cc2nnc(-c3ccco3)o2)on1` (stereo unspecified), with 10.62%; and `OC(COCc1ccccc1F)CN1CCc2c(ncn2C2CC2)C1` (stereo unspecified), with -3.372%.
The value for `CO[C@H]1CO[C@@]2(CCCN(C(=O)N(C)C)C2)C1` was 112.3%; that for `CC(C)(C)c1n[nH]cc1CNCC1CCN(CC(F)(F)F)C1.Cl` (stereo unspecified) was -2.373%.
For the compound `COc1ccc(CN2C[C@@H]3CCCO[C@@H]3[C@H](NS(C)(=O)=O)C2)cc1.O=C(O)C(F)(F)F`, the “Percent Effect” value is given as -19.78%.
The value for `CCC1c2ccccc2CCN1C(=O)c1ccnc(C(=O)OC)c1` (stereo unspecified) was -12.45%; that for `O=C(CN1CCCS1(=O)=O)Nc1ccc(OC2CCCC2)c(Cl)c1` was -10.49%; that for `CCn1ccnc1-c1nc2cc(S(=O)(=O)N3CCCC3)ccc2n1C` was -1.841%.
The value for `Cn1cc(Nc2cccc(C(=O)N(CC(N)=O)C3CCCC3)c2)cn1` was 6.719%.
The value for `N#Cc1ccc(C(=O)N2C[C@@H](CN3CCCC3)C[C@H](CO)C2)cc1` was 5.863%.
Take `CCc1nnc(N2CCN(c3ccccc3)C(=O)C2)o1`: the “Percent Effect” value was found to be 1.843%.
For `Cc1cc(-c2cnn(CCNC(=O)c3cc[nH]n3)c2C2CC2)on1`, the “Percent Effect” value was 115.4%.
The value for `C[S+]([O-])c1nncn1CC(=O)c1ccc2c(c1)CCC2` (stereo unspecified) was -5.964%; that for `Cc1cc(S(=O)(=O)N2CCOCC2C#N)ccc1F` (stereo unspecified) was -3.602%.
Then `COc1ncccc1CN1C[C@H](C(=O)N2CCCO2)[C@@H]2CCO[C@@H]2C1`, with 0.1445%; and `COc1ccc(CCC(=O)NCCC2CCCO2)cc1Br` (stereo unspecified), with 4.709%.
Then `O=C(c1ccccc1)N1CC[C@H]2C[C@H](c3nnc(C4CC4)o3)O[C@@H]2C1`, with 87.37%.
Consider `CC(C)CCN1C2(CCN(c3ncccn3)C2)c2ccccc2S1(=O)=O` (stereo unspecified), for which the “Percent Effect” value came out at 105.2%.
The value for `CN(Cc1ccsc1)C(=O)c1ccc(S(=O)(=O)NC(C)(C)C)cc1` was 98.59%; that for `Cc1ncc(CC(=O)N2CCCCC2CCN2CCCC2)c(=O)[nH]1` (stereo unspecified) was -18.36%; that for `O=C(O)C(F)(F)F.O=C(c1ccccc1)N1CCCC2(CCN2Cc2cccc(F)c2)C1` (stereo unspecified) was 106.4%.
The value for `CCCn1ccnc1CN1C[C@@H](CN2CCCCC2)[C@@H](CO)C1` was -0.9532%; that for `Cc1nc(CN2CCCC(CCc3ccccc3F)C2)c[nH]1` (stereo unspecified) was 15.72%; that for `O=C(O)C(F)(F)F.O=C(c1ncccn1)N1C[C@H]2CCC[C@@]2(COCc2ccncc2)C1` was 6.096%.
The value for `O=S(=O)(NCC1(O)CCOCC1)c1c(F)cccc1F` was -2.026%.
For the compound `CN(Cc1ccncc1)CC(c1cccs1)N1CCOCC1` (stereo unspecified), the “Percent Effect” value is given as -0.8027%.
Then `O[C@H]1CCN(CC2CCOC2)[C@H]1Cc1ccncc1` (stereo partly specified), with -12.65%; and `CN1CCN(CC(=O)NCc2ccco2)Cc2ccccc21`, with -30.17%; and `CN(C)[C@@H]1CCN(c2ncc(F)cn2)[C@H]1Cc1cccnc1.O=C(O)C(F)(F)F.O=C(O)C(F)(F)F`, with -4.235%.
Then `Cc1c(C2c3nc[nH]c3CCN2CCOCc2ccccc2)cnn1C` (stereo unspecified), with 5.205%; and `O[C@H]1Cc2ccccc2[C@H]1n1ccnc1-c1cc2n(n1)CCNC2`, with -8.508%; and `Cc1ccnc(OC[C@@]23CCO[C@@H]2CCN(S(C)(=O)=O)C3)n1`, with 3.207%.
In the case of `CCN(CC(=O)N(C)C)C(=O)c1cc(-c2cccc(Cl)c2)no1`, the “Percent Effect” value is -0.1751%.
As for `CC(C)C(=O)N1CCC2(CC1)[C@@H]1CN(C(=O)N(C)C)C[C@@H]1C(=O)N2C`, the “Percent Effect” value is listed as 11.68%.
The value for `O=C(c1ccc2c(c1)CCO2)N1CCN(c2ncccn2)CC1` was 13.67%; that for `CCN(Cc1nc(COC)no1)Cc1cccnc1NC` was -1.287%; that for `O=C(CCNc1ncccn1)N1CCC(Nc2cccnn2)CC1` was 106.9%.
Regarding `CCc1ccccc1OC1CN(C(=O)c2sccc2N)C1`, the “Percent Effect” value is 9.804%.
The value for `COCc1nc(CN2CCOC(CNc3cccnn3)C2)cs1` (stereo unspecified) was 82.18%; that for `O=C(Nc1cnc2n1CCCC2)c1cccc(OCC(F)(F)F)c1` was -7.584%; that for `COCCNC(=O)[C@H]1C[C@@H]2CCN(c3ccncn3)C[C@H]2O1.O=C(O)C(F)(F)F` was 90.71%.
The value for `CC(C)N(CCNc1nc(C2CCCC2)nc2c1cnn2C)C(C)C` was -18.52%; that for `Cn1cc(-c2cc(C(F)(F)F)n(CCCN)n2)cn1` was 106%; that for `O=C(O)CC(NC(=O)c1cc(Br)c[nH]1)c1ccccc1` (stereo unspecified) was 7.291%.
Then `CN(C)CCO[C@H]1CN(Cc2cccc(C#N)c2)[C@@H]2COC[C@H]12.O=C(O)C(F)(F)F.O=C(O)C(F)(F)F`, with -16.47%.
Consider `CCN(CC)Cc1nc2c(o1)CN(C(=O)c1ccncc1F)C2`, for which the “Percent Effect” value came out at 11.31%.
The value for `O=C(CC1CC1)N1CCC2(CC(=O)N(c3cccc(F)c3)C2)C1` (stereo unspecified) was -13.04%; that for `CS(=O)(=O)NC1CCCN(C(=O)NCc2ccoc2)C1` (stereo unspecified) was 92.13%; that for `O=C(O)C(F)(F)F.O=C(c1ccccn1)N1CC[C@H]2[C@H]1CCN2S(=O)(=O)C1CC1` was -10.64%.
On to `O=C(O)C(F)(F)F.O=C(c1ccoc1)N1CCO[C@]2(CCC[C@@H]2COCc2cccnc2)C1`, for which the “Percent Effect” value came to -7.34%.
Then `CCC1CN(c2cnn(C)c(=O)c2Br)CCO1` (stereo unspecified), with 20.16%; and `CCOc1ccc(NC2CCN(C(C)C)C2=O)cn1` (stereo unspecified), with -21.57%.
Then `Cc1cc(C(=O)N2C[C@H]3CC[C@@H]2CN(C(=O)c2ccncc2)C3)cs1`, with -9.465%.
Turning to `CN(C)c1nc(N)nc(CSCCC(=O)Nc2ccc(F)cc2)n1`, the “Percent Effect” value is on record as -6.74%.
The value for `Cc1cnc(N2CCCC3(CCOCC3)C2)nc1` was 109.2%; that for `COCCN1CCN(Cc2ccc(OCc3nccn3C)cc2)CC1` was 100.2%.
The value for `Cc1ncc(-c2ccnc(N3CCCCC3)n2)c(=O)[nH]1` was 2.763%; that for `COc1ccccc1C(C#N)NC(=O)c1cccc2c1oc(=O)n2C` (stereo unspecified) was -5.303%; that for `CN1CCC(Cc2cncc(-c3ccccc3C(=O)O)n2)C1` (stereo unspecified) was 111.7%.
The value for `CC1CCN(S(=O)(=O)c2cccn(CC(=O)NC3CCCC3)c2=O)CC1` was -17.34%; that for `CC(=O)N1CCCC2(CN(Cc3ccc(C)s3)CCO2)C1.O=C(O)C(F)(F)F` (stereo unspecified) was 0.2205%.
For the compound `CCCc1nnc(NC2CCN(Cc3ccc(F)c(F)c3)CC2)o1`, the “Percent Effect” value stood at -13.59%.
Then `COc1ccc(CNCc2cn(C)nc2C)cc1`, with 122.7%; and `CNC(=O)CC1CCN(Cc2nc(-c3ccc(SC)cc3)oc2C)CC1`, with -19.45%; and `Cc1noc(C)c1C(=O)NCCc1cccs1`, with -0.0309%.
As for `Cc1cc(C)n(CCCN(CCN2CCOCC2)Cc2ccco2)n1`, the “Percent Effect” value is 110.7%.
Then `CS(=O)(=O)N1C[C@@H]2CCN(C(=O)c3cscn3)[C@@H]2C1`, with 118.3%; and `O=C(c1ccc2ccccc2c1)C1CCCN(C(=O)Cn2cnnn2)C1` (stereo unspecified), with -17.21%; and `COC[C@H]1CCC[C@H]1Nc1ncnc2c1CCNCC2`, with 95.23%.
The value for `CCc1nc(C)ncc1C(=O)N1CC(C)CN(C)c2ccccc21` (stereo unspecified) was -1.529%.
